Data from the antibiotic and cytotoxicity screens of Wong et al. (2023).
The campaign covered roughly 39,000 compounds. About 3,300 (8.5%) were called active. Shown is part of a subset that was picked to be rich in actives.

The compounds below were run on HepG2 (assay: cytotoxicity call (relative viability < 0.9)). Details: 10 µM.

Compound	cytotoxicity call
COc1ccc(NC(=O)Nc2ccc3c(c2)C(=O)N([C@H](C)CO)C[C@@H](C)[C@H](CN(C)Cc2ccc(Cl)c(Cl)c2)OCCCC[C@@H](C)O3)cc1	active
C[C@@H]1CN([C@H](C)CO)C(=O)c2cc(NC(=O)c3ccccc3)ccc2O[C@@H](C)CCCCO[C@H]1CN(C)Cc1ccccc1	active
COc1cccc(C#Cc2ccc3c(c2)O[C@@H](CN(C)C(C)=O)[C@@H](C)CN([C@@H](C)CO)S3(=O)=O)c1	active
COC(=O)C[C@@H]1CC[C@H]2[C@@H](COC[C@@H](O)CN2S(=O)(=O)c2ccccc2C)O1	inactive
C[C@H](CO)N1C[C@H](C)[C@@H](CN(C)C(=O)Nc2ccc(C(F)(F)F)cc2)Oc2ccc(NC(=O)Cc3cn(C)c4ccccc34)cc2CC1=O	inactive
C[C@@H]1CN([C@H](C)CO)C(=O)CCCn2nncc2CO[C@H]1CN(C)C(=O)c1cc(-c2ccccc2)on1	inactive
C[N+](C)(C)CCCCCCNC(=O)[C@@H]1C[C@@H]2C(=O)N[C@@H](CCCC[N+](C)(C)C)C(=O)N2[C@@H]1c1ccc(O)cc1	inactive
C[C@@H]1CCCCO[C@@H](CN(C)S(C)(=O)=O)[C@@H](C)CN([C@H](C)CO)C(=O)c2cc(NS(=O)(=O)c3cccs3)ccc2O1	inactive
O=C(O)c1ccc(N[C@@H]2O[C@H](CO)[C@@H](O)[C@H](O)[C@H]2O)cc1	inactive
C[C@H](CO)N1C[C@H](C)[C@@H](CN(C)C(=O)Nc2ccccc2)OCCCC[C@H](C)Oc2ccc(NC(=O)Nc3ccc(C(F)(F)F)cc3)cc2C1=O	inactive
C[C@H](CO)N1C[C@H](C)[C@@H](CN(C)S(=O)(=O)c2cn(C)cn2)Oc2c(NC(=O)Cc3ccccc3)cccc2C1=O	inactive
O=C(C[C@H]1C[C@H]2c3cc(NC(=O)Cc4ccncc4)ccc3O[C@H]2[C@@H](CO)O1)NCc1ccc2c(c1)OCO2	inactive
C[C@H]1CN([C@@H](C)CO)C(=O)Cc2cc(NC(=O)NC3CCCCC3)ccc2O[C@@H]1CN(C)Cc1ccc(C(=O)Nc2ccccc2N)cc1	inactive
C=CCC[C@H](Cc1ccc(F)cc1)C(=O)OC[C@@H](Cc1c[nH]c2ccccc12)NC(=O)[C@@H](CC=C)CC(=O)N(CCO)Cc1ccccc1	active
O=C(N[C@@H](c1ccc(F)cc1)c1ccc2ccccc2n1)C1CCN(CCOc2ccc(F)cc2)CC1	active
C[C@@H]1CN([C@@H](C)CO)C(=O)Cc2cc(NC(=O)NC3CCCCC3)ccc2O[C@H]1CN(C)Cc1ccc(-c2ccccc2)cc1	inactive
Cc1noc(C)c1NC(=O)Nc1ccc2c(c1)C(=O)N([C@@H](C)CO)C[C@@H](C)[C@H](CN(C)CC1CC1)OCCCC[C@H](C)O2	inactive
Cc1noc(C)c1NC(=O)N(C)C[C@H]1OCCCC[C@@H](C)Oc2ccc(NC(=O)NC3CCCCC3)cc2C(=O)N([C@@H](C)CO)C[C@H]1C	inactive
C[N+](C)(C)CCCCCCNC(=O)[C@H]1C[C@H]2C(=O)N3CCC[C@H]3C(=O)N2[C@H]1c1cccc(OCCO)c1	inactive
C[C@@H]1CN([C@@H](C)CO)C(=O)c2cccc(NC(=O)c3ccncc3)c2O[C@H]1CN(C)S(=O)(=O)c1cn(C)cn1	active
N[C@@H](Cn1ccnc1)c1ccccc1	inactive
C[C@@H]1CCCCO[C@H](CN(C)C(=O)NC2CCCCC2)[C@@H](C)CN([C@@H](C)CO)C(=O)c2cc(NS(=O)(=O)c3cccs3)ccc2O1	inactive
Cc1noc(C)c1S(=O)(=O)Nc1ccc2c(c1)C(=O)N([C@@H](C)CO)C[C@@H](C)[C@@H](CN(C)C)OCCCC[C@H](C)O2	inactive
C[C@@H]1CCCCO[C@@H](CN(C)C(=O)c2ccccc2)[C@H](C)CN([C@@H](C)CO)C(=O)c2cc(NS(=O)(=O)c3ccc(Cl)cc3)ccc2O1	inactive
CCCCCCCCCCCCCCCC(=O)OCC=C(C)C=CC=C(C)C=CC1=C(C)CCCC1(C)C	inactive

Compound	cytotoxicity call
C[C@H](CO)N1C[C@H](C)[C@H](CN(C)S(=O)(=O)c2ccc(Oc3ccccc3)nc2)OCc2cnnn2CCCC1=O	inactive
Cc1ccc(S(=O)(=O)N(C)C[C@@H]2Oc3ccc(NS(=O)(=O)c4c(C)noc4C)cc3C(=O)N([C@H](C)CO)C[C@@H]2C)cc1	inactive
C[C@@H]1CCCCO[C@@H](CN(C)S(=O)(=O)c2cccs2)[C@@H](C)CN([C@@H](C)CO)C(=O)c2cc(NC(=O)c3ccccc3)ccc2O1	inactive
C[C@H](CO)N1C[C@H](C)[C@H](CN(C)Cc2ccc(-c3ccccc3)cc2)Oc2ccc(NC(=O)Nc3cccc4ccccc34)cc2C1=O	active
C[C@@H]1CCCCO[C@H](CN(C)S(=O)(=O)c2ccccc2)[C@H](C)CN([C@@H](C)CO)C(=O)c2cc(NS(=O)(=O)c3ccc(Cl)cc3)ccc2O1	inactive
COc1ccc(CN(C)C[C@@H]2Oc3c(NS(=O)(=O)c4cn(C)cn4)cccc3C(=O)N([C@@H](C)CO)C[C@H]2C)cc1	inactive
CCCNC(=O)Nc1ccc2c(c1)OC[C@H](C)N(C(=O)C1CCOCC1)C[C@H](C)[C@H](OC)CN(C)C2=O	inactive
COC(=O)C1=C2CC[C@H](CO)NC(=O)N[C@@H](Cc3ccccc3)C(=O)NCc3cn(nn3)C[C@H](Cc3ccccc3)NC(=O)c3oc(c(C(=O)OC)c3C(=O)OC)CC[C@H](CO)NC(=O)N[C@@H](Cc3ccccc3)C(=O)NCc3cn(nn3)C[C@H](Cc3ccccc3)NC(=O)C(=C1C(=O)OC)O2	inactive
CCOc1nc(N2CCOCC2)nc(N2CCOCC2)n1	inactive
C[C@H](CO)N1C[C@H](C)[C@@H](CN(C)S(=O)(=O)c2cccc(F)c2)Oc2ncc(C#CC3(O)CCCC3)cc2C1=O	inactive
C[C@@H]1CN([C@@H](C)CO)C(=O)c2cc(NC(=O)Cc3ccccc3)ccc2O[C@@H]1CN(C)C(=O)Nc1cccc2ccccc12	inactive
C[C@H](CO)N1C[C@H](C)[C@H](CN(C)C(=O)C2CCOCC2)Oc2ncc(C#Cc3cccc(F)c3)cc2C1=O	inactive
C[C@H](CO)N1C[C@H](C)[C@@H](CN(C)S(=O)(=O)c2ccc(Cl)cc2)Oc2ccc(NC(=O)Nc3ccc(C(F)(F)F)cc3)cc2CC1=O	active
Clc1ccc2ncccc2c1	inactive
Nc1nc(=O)c2c([nH]1)NCC(CNc1ccc(C(=O)NC(CCC(=O)O)C(=O)O)cc1)=N2 (stereo not given)	inactive
CC(=O)O[C@@H]1[C@@H](O)C[C@@]2(C)[C@@H](CC[C@@H](C)[C@@]23Cc2c(O)cc4c(c2O3)CN([C@@H](CCC(=O)O)C(=O)O)C4=O)C1(C)C	inactive
COc1ccccc1C#Cc1ccc2c(c1)O[C@H](CN(C)Cc1ccncc1)[C@@H](C)CN([C@H](C)CO)S2(=O)=O	inactive
COc1ccc(NC(=O)Nc2ccc3c(c2)CC(=O)N([C@@H](C)CO)C[C@H](C)[C@@H](CN(C)Cc2ccc(Cl)c(Cl)c2)O3)cc1	active
Cc1ccc(F)c(S(=O)(=O)N2[C@@H]3CC[C@@H](C3)[C@H]2c2nc3cccc(OCc4ccc(F)cc4)c3[nH]2)c1	active
NC1(C(=O)Nc2ccc3nc(-c4ccc(F)cc4)oc3c2)CC1	inactive
COc1ccc(S(=O)(=O)N(C)C[C@@H]2Oc3c(NC(=O)c4cc(C)nn4C)cccc3C(=O)N([C@H](C)CO)C[C@H]2C)cc1	inactive
CCS(=O)(=O)N1C[C@]2(CN(Cc3ccc4c(c3)OCO4)[C@H](CO)c3c2c2ccc(cc2n3C)OC)C1	inactive
C[C@H](CO)N1C[C@H](C)[C@H](CN(C)C(=O)Nc2cccc3ccccc23)Oc2c(NC(=O)Nc3ccc(F)cc3)cccc2C1=O	inactive
C[C@@H]1CCCCO[C@H](CN(C)C(=O)CCC(F)(F)F)[C@@H](C)CN([C@@H](C)CO)C(=O)c2cc(NC(=O)Cc3ccccc3)ccc2O1	inactive
CC(C)NC(=O)N(C)C[C@@H]1Oc2ccc(NC(=O)CCCN(C)C)cc2C(=O)N([C@H](C)CO)C[C@@H]1C	inactive
